This note sets out measurements from PubChem BioAssay (NCATS).

SMILES strings stand for the structures. Results filed as inconclusive are left out. A call without a number means that no potency is given here. Calls of active or inactive are those of the source. Calls come from the whole dose curve; as a rule, active = well fitted inhibition curve with a large enough effect; inconclusive = small, poorly fitted or top-dose-only effect; inactive = flat fitted curve, though single readings scatter.

Chain of Glutathione peroxidase 1 (Homo sapiens) (P07203 whole entry, looked up): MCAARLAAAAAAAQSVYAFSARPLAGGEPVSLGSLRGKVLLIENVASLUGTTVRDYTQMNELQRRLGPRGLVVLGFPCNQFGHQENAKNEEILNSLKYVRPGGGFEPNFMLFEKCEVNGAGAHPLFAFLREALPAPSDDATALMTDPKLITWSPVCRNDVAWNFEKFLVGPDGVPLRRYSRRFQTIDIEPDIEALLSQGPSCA

In the experiment the target is Glutathione peroxidase 1 (Homo sapiens) (UniProt P07203). Briefly: Primary qHTS Assay for Inhibitors of Recombinant Selenoprotein Glutathione Peroxidase 1 (GPX1) (AID 1845191). Note: nearly all actives have a fitted effect of over 65% in size. Particulars: recombinant GPX1, GR-coupled NADPH fluorescence, 15 min; series mostly up to 48.8 µM. Put shortly:
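GPX1 10 nM, GR 100 nM, GSH 1 mM, NADPH 0.5 mM, CHP 0.5 mM (final). 30-min cpd preincubation, RT. Ex340/Em450 read t=0, t=15 min.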
(In qHTS, concentration-response curves come from the screen itself.)
With `CN1CCN(c2cc(C(=O)Nc3ccc4c(c3)-c3c(c(C(N)=O)nn3-c3ccc(F)cc3)CC4)c(Cl)cn2)CC1`, the Potency result was “inactive”.

In the case of `COc1cc(C)c(Sc2cnc(NC(=O)c3ccc(CNC(C)C(C)C)cc3)s2)cc1C(=O)N1CCN(C(C)=O)CC1` (centres undefined), the Potency result was “inactive”.

As for `COc1cc(Nc2ncc(F)c(Nc3ccc4c(n3)N(COP(=O)(O)O)C(=O)C(C)(C)O4)n2)cc(OC)c1OC`, the Potency entry was “inactive”.

In the case of `CC(=O)OCC(=O)[C@@]1(O)[C@H](C)C[C@H]2[C@@H]3C=C(C)C4=Cc5c(cnn5-c5ccccc5)C[C@]4(C)[C@@H]3[C@@H](O)C[C@@]21C`, the Potency entry is “inactive”.

On to `CC1(O)CC(c2nc(-c3ccc4ccc(-c5ccccc5)nc4c3)c3c(N)nccn23)C1` (centres undefined), for which the Potency entry is “inactive”.

For the compound `Fc1cc(-c2cccc3ncc(-c4cnn(C5CCNCC5)c4)nc23)cc(F)c1CN1CCOCC1`, the Potency result was “inactive”.

On to `C[C@]12CC[C@H](O)CC1=CCC1C2CC[C@]2(C)C(n3cnc4ccccc43)=CCC12` (some centres undefined), for which the Potency entry was “inactive”.

For `Cc1cc(Nc2ncnc3ccc(-c4ccc(CNCCS(C)(=O)=O)o4)cc23)ccc1Oc1ccn2ncnc2c1`, the Potency entry was “inactive”.

On to `CCCCOc1c(C(=O)c2c(F)cc(C)cc2F)cnc2n[nH]cc12`, for which the Potency entry is “inactive”.

Consider `Cn1c(=O)n(-c2ccc(C(C)(C)C#N)cc2)c2c3cc(-c4cnc5ccccc5c4)ccc3ncc21`, for which the Potency entry was “inactive”.

For `Cc1cnc(-c2cnc(NCCNc3ccc(C#N)cn3)nc2-c2ccc(Cl)cc2Cl)[nH]1`, the Potency entry was “inactive”.

`CC(C)c1nn(-c2c(Cl)cccc2Cl)c2nc(Cc3ccc(OCCO)cc3)[nH]c(=O)c12`: the Potency entry was “inactive”.

On to `CC[C@@H]1C(=O)N(C)c2cnc(Nc3ccc(C(=O)NC4CCC(N5CCN(CC6CC6)CC5)CC4)cc3OC)nc2N1C(C)C` (some centres undefined), for which the Potency entry is “inactive”.

`CC(=O)c1c(C)c2cnc(Nc3ccc(N4CCNCC4)cn3)nc2n(C2CCCC2)c1=O`: the Potency result was “inactive”.

Turning to `C[C@@H]1COC(Nc2ccc3ncnc(Nc4ccc(OCc5nccs5)c(Cl)c4)c3c2)=N1`, the Potency entry is “inactive”.

For the compound `NCC(=O)Nc1ccc(-n2nc(C(F)(F)F)cc2-c2ccc3c(ccc4ccccc43)c2)cc1`, the Potency result was “inactive”.

As to `CC[C@@]1(O)C(=O)OCc2c1cc1n(c2=O)Cc2cc3cc(O)ccc3nc2-1`, the Potency result is “inactive”.

In the case of `O=C(O)[C@H](Cc1c[nH]c2ccccc12)N1C(=O)c2ccccc2C1=O`, the Potency result is “inactive”.

With `C[C@@H](Oc1cc(-n2cnc3ccc(CN4CCN(C)CC4)cc32)sc1C(N)=O)c1ccccc1C(F)(F)F`, the Potency result is “inactive”.

Regarding `CC(C)(C)c1cc(NC(=O)Nc2ccc(-c3cn4c(n3)sc3cc(OCCN5CCOCC5)ccc34)cc2)no1`, the Potency entry was “inactive”.

For `O=C(Nc1cc(C(F)(F)F)cc(C(F)(F)F)c1)c1cc(Cl)ccc1O`, the Potency entry is “inactive”.

`c1ccc2c(CCNc3ccc(Nc4ccncc4)cc3)c[nH]c2c1`: the Potency entry was “inactive”.

As for `Cc1ccc(C(=O)Nc2ccc(CN3CCN(C)CC3)c(C(F)(F)F)c2)cc1C#Cc1cnc2cccnn12`, the Potency entry was “inactive”.

For the compound `COC(=O)Nc1nc2ccc(C(=O)c3ccc(F)cc3)cc2[nH]1`, the Potency entry is “inactive”.

As for `CC(C)c1cc(C(=O)N2Cc3ccc(CN4CCN(C)CC4)cc3C2)c(O)cc1O`, the Potency entry is “inactive”.

As to `CN1CCN(Cc2ccc(NC(=O)Nc3ccc(Oc4cc(NC(=O)C5CC5)ncn4)cc3)cc2C(F)(F)F)CC1`, the Potency result was “inactive”.

Regarding `Cc1cn2cc(C(=O)N(C)CCO)cc(N[C@@H]3CCOc4cccc(C)c43)c2n1`, the Potency result is “inactive”.

As to `COc1cccc(-c2ccc(NC(=O)C3=C(C(=O)O)CCC3)c(F)c2)c1`, the Potency entry is “inactive”.

In the case of `CNC(=O)c1cc(Oc2ccc(NC(=O)Nc3cc(C(C)(C)C)nn3-c3ccc4ncccc4c3)c(F)c2)ccn1`, the Potency result was “inactive”.

In the case of `Cc1c(Cn2c(C)nc3c(C(=O)O)cc(N4CCOCC4)cc32)cccc1C(F)(F)F`, the Potency result was “inactive”.

`CCN(CC)CCCCNc1ncc2cc(-c3cc(OC)cc(OC)c3)c(NC(=O)NC(C)(C)C)nc2n1`: the Potency entry was “inactive”.

On to `Cc1nc2cnc3ccc(C#Cc4cccnc4)cc3c2n1-c1ccc(C(C)(C)C#N)cc1`, for which the Potency entry is “inactive”.

As to `CCN1CCN(CC(=O)Nc2ccc(-c3cccc4c(=O)cc(N5CCOCC5)oc34)c3sc4ccccc4c23)CC1`, the Potency result was “inactive”.

Turning to `c1cc(-c2cnn3cc(-c4ccc(OCCN5CCCCC5)cc4)cnc23)ccn1`, the Potency result is “inactive”.

Consider `C=C1C(=CC=C2CCC[C@]3(C)[C@@H]([C@H](C)C=C[C@H](C)C(C)C)CC[C@@H]23)C[C@@H](O)C[C@@H]1O`, for which the Potency entry is “inactive”.

`CC(C)c1cnn2c(NCc3ccccc3)cc(N[C@@H](CO)[C@H](O)CO)nc12`: the Potency result was “inactive”.

As for `CN(c1ncccc1CNc1nc(Nc2ccc3c(c2)CC(=O)N3)ncc1C(F)(F)F)S(C)(=O)=O`, the Potency result was “inactive”.

In the case of `Nc1nc(Nc2ccc(S(N)(=O)=O)cc2)nn1C(=O)c1c(F)cccc1F`, the Potency entry is “inactive”.

Take `CN(C)CC(C)(C)CNc1nn2c(-c3ccccc3)nnc2cc1C1CCC1`: the Potency entry is “inactive”.
